# MARV entry inh: Marburg virus entry inhibition | Marburg virus pseudotyped entry inhibition, cell reporter | Potency, µM (top dose mostly 37.8 µM), for the others: at the highest dose activity change, negative = inhibition, usual class: inhibitors | AID 540276 | hit rate 1.8% among 300,000; calls by dose curve; tested in HEK293 cells
# FMDV inh: antivirals against foot and mouth disease virus. FMDV antiviral cell-based qHTS. Potency, µM (titrated, usually from 57.9 µM), for the others: at the top dose activity change, negative = inhibition, actives largely listed as inhibitors. hit rate 1.2% among 410,000. AID 1159524; calls by dose curve; tested in HEK293T cells; also: read-out not given here; nearly all actives have a fitted effect of over 45% in size
# LASV entry inh: Lassa virus entry inhibition. Lassa virus pseudotype entry inhibition, cell reporter. Potency, µM (highest dose often 37.9 µM), without a hit: at the top dose activity change, negative = inhibition, usual class: inhibitors. hit rate 1.2% among 300,000. AID 540256; calls by dose curve; tested in HEK293 cells; also: nearly all actives have a fitted effect of over 50% in size
# VACV mCherry inh: inhibitors of vaccinia virus infection (mCherry reporter signal). Vaccinia virus mCherry reporter infection, fluorescence. Potency, µM (doses to about 36.5 µM), for inactives: at the highest dose activity change, negative = inhibition, most hits filed as inhibitors. hit rate 0.63% among 310,000. AID 720579; calls by dose curve; tested in A549 cells; also: nearly all actives have a fitted effect of over 35% in size
# HCV inh: blocks hepatitis C virus; Huh7.5.1 HCVcc-Cre infection, luciferase reporter, 44 h; hit rate 3.4% among 340,000; Potency, µM (series often up to 41.8 µM), for inactives: top-dose activity change, negative = inhibition, hits mostly inhibitors; active = well fitted inhibition curve with a large enough effect; inconclusive = small, poorly fitted or top-dose-only effect, or another doubt; inactive = no such curve, though single readings can be large or run the other way
#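 Whole-lifecycle infectious HCVcc-Cre system; cells 1,000/well, compound then virus (~0.5 moi) added 4 h after plating, 44 h culture. Luciferase read 15 sec following 15 min substrate incubation, room temp.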
# Vaccinia Venus: inhibitors of vaccinia virus (Venus reporter). AID 720580. hit rate 0.46% among 330,000. Vaccinia virus Venus reporter expression, fluorescence. Potency, µM (top dose mostly 36.5 µM), for inactives: top-dose activity change, negative = inhibition, actives largely listed as inhibitors; calls by dose curve; tested in A549 cells; also: nearly all actives have a fitted effect of over 30% in size
# Numbers without * were called inactive; i = inactive; ? = inconclusive; . = no result shown; [ ] = another dose, or the depositor's remark. Hits are enriched below; roughly 5.3% of the tested compounds scored in any of these assays. % is scaled to controls: 0 for no effect and ±100 for the full control effect; potency is read from the fitted curve at half-maximal effect.
SMILES,MARV entry inh,FMDV inh,LASV entry inh,VACV mCherry inh,HCV inh,Vaccinia Venus
CCN(CC)S(=O)(=O)c1ccc(C(=O)NCCSc2c(-c3ccc(C)cc3)[nH]c3ccccc23)cc1,?,-19%,?,-13%,.,-15%
Cc1cc(=O)n(CC(=O)N2CCN(c3ccc(F)cc3)CC2)c2c1c(C)nn2C,.,28µM*,?,-2%,.,-23%
COC(=O)c1c(NC(=O)COC(=O)Cn2cnc3ccccc32)sc(C)c1C,10%[46.1 µM],6%,3%,-12%,?,-17%
CCOC(=O)c1c(CN(C)C)n(-c2ccc(C)cc2)c2cc(Br)c(O)cc12,?,-16%,?,?,?,?
Cc1cc(C)nc(NC(=S)NC(=O)c2ccccc2F)n1,0%[46.1 µM],19%,9%,i,0%,4%
CN(c1ccc(C(=O)Nc2ccc(S(=O)(=O)N3CCCC3)cc2)cc1)S(C)(=O)=O,?,?,?,-27%,5µM*,-26%
Cc1ccsc1/C=C1\C(=O)NC(=S)N(C)C1=O,.,32µM*,.,.,8%,.
O=C(NCCOc1nc(N2CCCCC2)nc(N2CCOCC2)n1)Nc1ccccc1,-4%,12%,-15%,-13%,8.9µM*,-14%
COc1cccc(CNC(=O)CCC(=O)N2CC(C)Sc3ccccc32)c1 (centres undefined),.,-6%,-1%[46.1 µM],-9%,.,-14%
COc1ccc(C[C@H]2CN3C(=NC[C@H]3Cc3ccccc3)N2CCNC(=O)CCC2CCCCC2)cc1,.,-22%,.,11µM*,-7%,?
Cc1cc(C)n2nc(-c3sccc3-n3cccc3)cc2n1,0%,?,-17%,.,-19%,-23%
Cc1cccc(OCc2cc(=O)n3c(-c4ccccc4)csc3n2)c1C,?,-2%,-2%[46.1 µM],-15%,.,-10%
Cc1cccc(NC(=O)c2sc3nc4c(cc3c2N)CN(C(C)C)CC4)c1,-11%[46.1 µM],?,?,-23%,.,-28%
CCOC(=O)N/N=C/c1cn(CCCOc2ccc(C)cc2)c2ccccc12,7.1µM*,-12%,?,?,6%,-24%
Nc1ccc(-n2c(N)c(C(=O)NCc3ccc4c(c3)OCO4)c3nc4ccccc4nc32)cc1,?,?,-6%,?,2.5µM*,-26%
CCC(=O)NC(=S)Nc1ccc(NC(=O)c2cccc([N+](=O)[O-])c2C)cc1,9%,-10%,11%,-20%,?,-7%
CCOc1ccc(C(=O)c2cn(CC(=O)Nc3ccc(OC)cc3)c3cc4c(cc3c2=O)OCO4)cc1,1%[46.1 µM],0%,24%[46.1 µM],-4%,.,-9%
O=C1C=C(Nc2ccc(F)cc2)c2ccccc2C1=O,?,?,?,?,?,-17%
C(=Nc1ccc2ccccc2n1)c1cccnc1,.,.,.,29%,.,-12%
CC1CC(C)CN(CCOCCSc2ccccc2)C1 (centres undefined),?,-11%,9.2µM*,-3%,?,-18%
COc1ccc(/C=C/C(=O)NC(=S)Nc2ccccc2)cc1OC,-2%[46.1 µM],1%,-8%[46.1 µM],i,-16%,-21%
CCS(=O)(=O)N1CCN(c2ccc([N+](=O)[O-])c(NC(C)c3ccccc3)c2)CC1 (centres undefined),?,-23%,?,.,?,-5%
CC1=C(c2ccc(C(C)C)cc2)S(=O)(=O)NC1=NCc1ccccc1C,-2%[46.1 µM],7%,-6%[46.1 µM],-9%,.,-20%
COc1cc(C[C@@H](C)[C@@H](C)Cc2ccc(O)c(OC)c2)ccc1O,.,-22%,.,?,-13%,?
CC1=CC2C(C(O)CC3(C)C2CC(C)C32OCOC23COCO3)C2(C)C/C(=C\O)C(=O)C=C12 (centres undefined),7.9µM*,40µM*,?,?,?,13µM*
SMILES,MARV entry inh,FMDV inh,LASV entry inh,VACV mCherry inh,HCV inh,Vaccinia Venus
CCN(CC)S(=O)(=O)c1cc(NC(=O)c2cc(-c3ccccn3)nc3ccccc23)ccc1C,.,-29%,.,.,14µM*,.
COc1cc(/C=N/NC(=O)c2ccncc2)ccc1OC(=O)c1cccc(Br)c1,1%[46.1 µM],-14%,26%[46.1 µM],-6%,-6%,-10%
CCc1nnc(NC(=O)CSc2nc3cccnc3n2C2CCCCC2)s1,2.5µM*,?,5.6µM*,-20%,7%,-10%
O=C(C[n+]1ccccc1Br)c1ccc(F)cc1,.,.,.,-13%,.,-9%
O=C(Nc1cc(Sc2ccccn2)cc([N+](=O)[O-])c1)c1cccc(Cl)c1,?,25µM*,-9%,i,8.9µM*,?
CCCCC(=O)N(C)c1c(C)nc2ccc(C(=O)Nc3cccc(NS(C)(=O)=O)c3)cn12,.,-19%,.,-4%,.,-1%
O=C(Nc1ccc(Cl)cc1)/C(=C/c1cccc(O)c1)c1nc2ccccc2s1,?,10µM*,?,11µM*,13µM*,10µM*
CCOC(=O)c1sc2nc(CC(=O)OC)nc(NCCN(CC)CC)c2c1C,?,-11%,-15%,-19%,11µM*,-26%
COc1ccc(-n2c(=O)c(C)nc3cnc(Nc4ccccc4)nc32)cc1,.,-8%,.,.,.,.
S=c1nc[nH]c2n[nH]nc12,.,.,.,10%,.,-21%
Cc1noc2ncnc(N3CCCC3)c12,.,-2%,.,.,-14%,.
Cc1cccc(C)c1NC(=O)[C@H]1CCCCN1C,10%,.,.,.,.,.
CN1CCN(CCCNC(=O)c2ccc(/C=C3\Sc4ccccc4N(Cc4ccccc4F)C3=O)cc2)CC1,.,2%,.,.,10µM*,.
COc1ccc(OC)c(-c2csc(NC(=O)Cc3ccccc3OC)n2)c1,?,47%,7.9µM*,-23%,?,?
CC(C)(C)OC(=O)N1CCN(c2ccc(CNC(=O)c3ccc(Cl)cc3)cc2)CC1,?,25µM*,?,.,?,.
COc1ccc(NS(=O)(=O)c2cc([N+](=O)[O-])ccc2N/N=C/c2c(C)[nH]c3ccccc23)cc1,19%,21%,-4%,-14%,11µM*,-3%
Cc1csc(NC(=O)c2cccn2C)n1,-31%,.,?,i,1%,-8%
CN(C)c1ccc(/C=C2\C=Cc3ccccc32)cc1F,.,.,.,-9%,.,8%
CCOc1c(Br)cc(CNc2ccc3c(c2)OCCO3)cc1OC,?,25µM*,-7%,?,?,?
COCc1cc(O)c(O)c(O)c1-c1c(COC)cc(O)c(O)c1O,.,.,.,43%,.,15%
COc1cc(CN2C(=O)C(C)ON=C2c2cccs2)cc(OC)c1 (centres undefined),.,-20%,.,30%,.,3%
CC1=NC(=O)C(C#N)C=C1c1ccncc1 (centres undefined),0%,.,.,.,.,.
C=CCc1cccc(/C=N/NC(=O)CCC(=O)Nc2ccc(F)cc2)c1O,13µM*,-18%,?,?,?,?

# From PubChem BioAssay
